Inconclusive results are not listed. Where a call stands in place of a potency, no number is given. Active and inactive are the calls of the source. Calls come from the whole dose curve; as a rule, active = well fitted cell-killing curve with a large enough effect; inconclusive = small, poorly fitted or top-dose-only effect, or effect the other way; inactive = flat fitted curve, though single readings scatter. Where a SMILES comes first, the peptide text is derived from it. [ ]: non-standard residue; d: D form. pGlu = O=C1CC[C@@H](C(=O)O)N1; Thz = O=C(O)[C@@H]1CSCN1
System: SKOV3
Assay: Primary qHTS to identify gynecologic anti-cancer compounds using libraries of approved drugs and bioactive compounds (AID 1345084); note: nearly all actives have a fitted effect of over 55% in size
Conditions: Gynecologic cancer cell panel viability, ATPlite luminescence, 48 h; series mostly up to 57.5 µM
Summary of the method: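 Measured: luminescence after ATPlite addition (15 min, RT). Exposure: 48 h, 37 C, 5% CO2.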
Potency is the fitted concentration of half-maximal effect.

Row | Compound | Potency
1 | O=Cc1ccc(O)c(O)c1O | inactive
2 | CN1[C@@H]2CC[C@H]1CC(OC(=O)C(CO)c1ccccc1)C2 (stereo partly drawn) | inactive
3 | Cc1[nH]cnc1CN1CCc2c(c3ccccc3n2C)C1=O | inactive
4 | O=c1cc(-c2ccccc2)oc2ccccc12 | 31.6 µM (active)
5 | O=C(O)CC1CC(c2ccccc2)=NO1 (stereo not drawn) | inactive
6 | CN(CCCOc1ccc(Cc2ccccc2)cc1)CCC(=O)O | inactive
7 | O=C(O)[C@H](CC(=O)N1C[C@H]2CCCC[C@H]2C1)Cc1ccccc1 | inactive
8 | C#C[C@]1(O)CC[C@H]2[C@@H]3CCc4cc(O)ccc4[C@H]3CC[C@@]21C | 35.5 µM (active)
9 | Nc1ccc(O)c([N+](=O)[O-])c1 | inactive
10 | CC(=O)O[C@H]1C[C@@]2(C)[C@@H](C[C@@H](O)[C@H]3[C@@]4(C)CC[C@@H](O)[C@@H](C)[C@@H]4CC[C@@]32C)/C1=C(\CCC=C(C)C)C(=O)O | inactive
11 | COc1cc(CNC(=O)CCCC/C=C/C(C)C)ccc1O | inactive
12 | Fc1ccc2[nH]c(CN3CCN(c4ccccn4)CC3)cc2c1 | inactive
13 | O=C(Nc1ccc2[nH]ncc2c1)C1CCC1 | inactive
14 | Cc1cc(O)c2ccccc2c1O | inactive
15 | O=[N+]([O-])c1ccc(CNc2nc(NCc3cccc(C(F)(F)F)c3)nc3nc[nH]c23)cc1 | inactive
16 | O=C(O)/C=C\C(=O)O | inactive
17 | O=C1CN(/N=C/c2ccc([N+](=O)[O-])o2)C(=O)N1 | 22.4 µM (active)
18 | CCCSc1ccc2nc(NC(=O)OC)[nH]c2c1 | 2.24 µM (active)
19 | CC(C(=O)O)c1ccc(C(=O)c2cccs2)cc1 (stereo not drawn) | inactive
20 | Clc1ccccc1-c1nc(-c2ccncc2)no1 | 22.4 µM (active)
21 | O=C1CC[C@@H](C(=O)N2CSC[C@H]2C(=O)O)N1 ([pGlu]-[Thz]-OH) | inactive
22 | CC1(C)S[C@@H]2[C@H](NC(=O)[C@H](N)c3ccccc3)C(=O)N2[C@H]1C(=O)O | inactive
23 | COC(=O)Nc1nc2ccc(C(=O)C3CC3)cc2[nH]1 | 10 µM (active)

From PubChem BioAssay (NCATS)
